Source: PubChem (several laboratories)
Compounds with a hit are over-represented: about 4.9% of the library has one in this group of screens.
MPTP block: mitochondrial permeability transition pore inhibitors, primary screen, biochemical, isolated mouse mitochondria, absorbance; inhibition, % at 10 µM; Ca2+ swelling absorbance, 30 min; actives 1.4% (n = 360,000);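 active means inhibition of 50% or more, scaled per plate between neutral and stimulator controls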;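 further: 0% = DMSO wells given calcium and 100% = 1 mM EGTA wells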
HSP90 inh: HSP90 inhibitors, primary screen, cell lysate, luminescence; inhibition, % at 5.6 µM; Rabbit reticulocyte lysate, luciferase refolding luminescence, 3 h; actives 0.91% (n = 290,000);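 active means inhibition above the screen-wide mean plus 3 SD, computed separately per campaign, cut at about 16% in these data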;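 further: 0% = DMSO wells and 100% = 60 µM geldanamycin wells; inhibitors lower the luminescence because luciferase stays unfolded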
HSF1 inh: HSF1 inhibitors in luciferase reporter cells, primary screen, cell-based, NIH3T3, luminescence. AID 2098, 2009. NIH3T3-HGL HSE-luciferase, MG132-induced, luminescence 8 h; hits give low values. activity change, negative = inhibition, % at 7.5 µM (by protocol). actives 0.77% (n = 300,000);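 active means more than half of replicate wells show activity change below -50%, luminescence cut by over half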;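 further: luciferase reports HSF-1 transcriptional activity via heat shock element; 0% = median of DMSO wells and -100% = zero luminescence signal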
Platelet DG rel: inhibitors of platelet dense granule secretion, primary screen, cell-based, MLPCN, human platelets; inhibition, %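 (compounds screened at 7.5 µM in platelet-rich plasma)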; human platelet-rich plasma, SFLLRN dense granule ATP release, luminescence; actives 0.22% (n = 300,000); AID 1663, 2009;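 active means mean replicate score, as percent of positive control, at or above 50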
HSF-1 act: HSF-1 activators, primary screen, NIH3T3-HGL cells, MG132 stress, luminescence, single point. NIH3T3-HGL HSF-1 luciferase reporter, 8 h; 100% = twice DMSO control signal. activation, % at 9 µM. actives 1.7% (n = 300,000);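 active means mean replicate activation of at least 50% with a set share of replicates each reaching 50%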;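 further: 0% = median of the neutral control wells and 100% = twice that signal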
dFosB act: activators of delta FosB homodimer, primary screen, biochemical, fluorescence polarization, TAMRA-CDK5 oligo, single point. purified delta FosB; percent of positive-control signal above neutral wells. activation, % at 25 µM. actives 0.99% (n = 340,000);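 active means mean activation above about 17%, with every replicate also reaching it, limit read from the data, passing the limit was not always enough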
Target sequence (P13346 whole entry, looked up): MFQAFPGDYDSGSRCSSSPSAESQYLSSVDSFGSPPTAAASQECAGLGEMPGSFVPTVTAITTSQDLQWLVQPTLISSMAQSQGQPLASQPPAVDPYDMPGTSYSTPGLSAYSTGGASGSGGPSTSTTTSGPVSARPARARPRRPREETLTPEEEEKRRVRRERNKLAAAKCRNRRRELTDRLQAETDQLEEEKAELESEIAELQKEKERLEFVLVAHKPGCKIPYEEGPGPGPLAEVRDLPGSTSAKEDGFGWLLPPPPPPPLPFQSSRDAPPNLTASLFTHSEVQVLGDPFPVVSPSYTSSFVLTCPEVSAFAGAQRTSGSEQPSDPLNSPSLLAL
* = called active by the depositor.

For Cc1ccc(NC(=O)Cn2ncc3c([nH]c4ccccc43)c2=O)cc1Cl the results were MPTP block 0.4, HSP90 inh 5.0, HSF1 inh -5.7, Platelet DG rel 1.3, HSF-1 act -6.9 and dFosB act 55.4*.
Screening CN(CC(=O)Nc1ccc(F)c(Cl)c1)S(=O)(=O)c1ccc2c(c1)n(C)c(=O)c(=O)n2C returned MPTP block -1.8, HSP90 inh -2.4, HSF1 inh -2.0, Platelet DG rel -8.2, HSF-1 act 6.2 and dFosB act 42.0*.
For CCOc1ccc(NC(=O)C2(c3ccc(OC)c(OC)c3)CCCC2)cc1 the results were MPTP block 0.3, HSP90 inh -0.1, HSF1 inh 1.8, Platelet DG rel -0.4, HSF-1 act -5.0 and dFosB act -2.4.
For COc1ccc(C(=O)/C=C/c2ccccc2)c(OC)c1 the results were MPTP block 1.4, HSP90 inh 0.5, HSF1 inh 34.1, Platelet DG rel 1.3, HSF-1 act 62.3* and dFosB act -4.5.
For CN(C(=O)OC(C)(C)C)c1ccc(-c2nc3ccccc3s2)cc1 the results were MPTP block 2.0, HSF1 inh -93.2*, Platelet DG rel 16.8, HSF-1 act -94.3 and dFosB act 2.6.
COc1ccc2oc(C(=O)NC3CCCCC3)c(C)c2c1 was read as MPTP block 1.5, HSP90 inh -0.8, HSF1 inh 37.4, Platelet DG rel 7.9, HSF-1 act 60.8* and dFosB act -13.3.
For O=C(Oc1c(Br)cc(C(=S)N2CCOCC2)cc1Br)c1ccc(Cl)cc1 the results were MPTP block 1.0, HSP90 inh 3.3, HSF1 inh -5.6, Platelet DG rel 2.3, HSF-1 act -0.7 and dFosB act -10.9.
Screening Cc1cc(C(=O)Cn2nc(C(=O)O)c3ccccc3c2=O)c(C)n1-c1ccc(F)cc1 returned MPTP block 1.0, HSP90 inh 16.8*, HSF1 inh -5.9, Platelet DG rel 0.6, HSF-1 act 7.6 and dFosB act -7.2.
COc1ccc(NC(=O)CSc2c3c(nc4ccccc24)CCCC3)c(OC)c1 was read as MPTP block -8.4, HSP90 inh 2.7, HSF1 inh 63.3, Platelet DG rel -13.5, HSF-1 act 69.6* and dFosB act -3.6.
For CCCNC(=O)C1(C)CCCN(Cc2c3ccccc3nn2C)C1 (stereo not given) the results were MPTP block -0.7.
Screening COc1ccc(N2CCN(C(=O)CN3CCN(c4nc(-c5ccc(F)cc5)cs4)CC3)CC2)cc1 returned MPTP block 3.7, HSP90 inh -1.4, HSF1 inh 1.3, Platelet DG rel -43.6, HSF-1 act 16.8 and dFosB act -11.9.
For Cn1c(-c2ccc(F)cc2)cnc1SCC(=O)Nc1ccccc1 the results were MPTP block 1.4, HSP90 inh 2.9, HSF1 inh 8.2, Platelet DG rel 2.4, HSF-1 act 14.1 and dFosB act -6.4.
For CCCNC(=O)C1(C)CCCN(C(=O)c2ccccc2F)C1 (stereo not given) the results were MPTP block -2.7.
Cc1ccc(C)c(N(CC(=O)NC(C)C)C(=O)CCC(=O)Nc2ccccn2)c1 was read as MPTP block 1.2, HSP90 inh -5.3, HSF1 inh 3.2, Platelet DG rel 14.9, HSF-1 act 10.8 and dFosB act 3.3.
`O=C(NCCCN1CCCC1=O)c1sc2ccccc2c1Cl` gave MPTP block -1.0, HSP90 inh -0.4, HSF1 inh 6.0, Platelet DG rel 15.7, HSF-1 act 12.9 and dFosB act -12.5.
Screening COc1ccc(N(C)C(=O)C2CCCN2S(=O)(=O)c2cccc3nsnc23)cc1 (stereo not given) returned MPTP block -2.0, HSP90 inh -2.0, HSF1 inh -1.3, Platelet DG rel -0.9, HSF-1 act -2.6 and dFosB act -13.5.
Screening CC(=O)Oc1ccc(C(=O)Nc2cccc(C(=O)c3ccc(C)c(C)c3)c2)cc1 returned MPTP block 5.8, HSF1 inh -2.2, Platelet DG rel -0.5, HSF-1 act 8.4 and dFosB act -13.3.
Screening CC(=O)NCCn1ccc2ccccc21 returned MPTP block -0.9, HSP90 inh 0.4, HSF1 inh 21.7, Platelet DG rel -3.3, HSF-1 act 59.8* and dFosB act 1.6.
For CCc1cc(C)cc(OCCNC(=O)c2cncc(Br)c2)c1 the results were MPTP block 4.9, HSP90 inh 2.8, HSF1 inh -61.5*, Platelet DG rel 6.1, HSF-1 act -71.6 and dFosB act 6.8.
For CC(=O)Nc1cccc(-c2csc(Nc3cc(C)ccn3)n2)c1 the results were MPTP block 1.6, HSP90 inh 2.8, HSF1 inh 11.1, Platelet DG rel 19.3, HSF-1 act 10.9 and dFosB act 1.3.
`Oc1ccc(-c2nc3ccc4ccccc4c3c3c2CCC3)cc1O` gave MPTP block 6.3, HSP90 inh -1.0, HSF1 inh 24.8, Platelet DG rel -1.9, HSF-1 act 61.0* and dFosB act 3.3.
For COCCNC(=O)c1cccc(OC2CCN(Cc3ccc(OC(F)F)cc3)CC2)c1 the results were MPTP block -0.1, HSP90 inh -1.2, HSF1 inh -0.8, Platelet DG rel 4.3, HSF-1 act 25.0 and dFosB act 1.0.
O=C(CN(c1ccc(Cl)c(Cl)c1)S(=O)(=O)c1ccccc1)N1CCc2ccccc2C1 was read as MPTP block 0.4, HSP90 inh -2.7, HSF1 inh 5.1, Platelet DG rel -3.3, HSF-1 act 10.2 and dFosB act 10.1.
For COc1ccc(COC(=O)N/N=C(\C)CC(=O)Nc2ccc(Cl)cn2)cc1 the results were MPTP block 0.8, HSP90 inh -4.4, HSF1 inh 2.7, Platelet DG rel 10.7, HSF-1 act 22.7 and dFosB act -4.1.
For O=C(Nc1cccc([N+](=O)[O-])c1)c1cnccn1 the results were MPTP block 1.3, HSP90 inh 0.6, HSF1 inh 1.5, Platelet DG rel 6.3, HSF-1 act 4.2 and dFosB act -3.2.
`COc1ccc(S(=O)(=O)/N=C2\C=C(Nc3ccc(O)cc3)C(=O)c3ccccc32)cc1` gave MPTP block 10.2, HSP90 inh 95.6*, HSF1 inh -94.0*, Platelet DG rel 10.2, HSF-1 act -94.7 and dFosB act -8.5.
`O=C(CNCCc1ccc(F)cc1)Nc1cc(F)ccc1F` gave MPTP block 1.4, HSP90 inh -0.7, HSF1 inh -60.1*, Platelet DG rel -6.0, HSF-1 act -68.6 and dFosB act -1.2.
`COc1cc(Br)cc(/C=C/c2ccc3cccc(O)c3n2)c1O` gave MPTP block 7.9, HSP90 inh 1.4, HSF1 inh 63.3, Platelet DG rel -1.7, HSF-1 act 84.6* and dFosB act -3.7.
CCOc1cc(N2CCOCC2)c(OCC)cc1NC(=O)c1cc(S(=O)(=O)N2CCOCC2)ccc1Cl was read as MPTP block -2.0 and dFosB act 0.2.
